Test results reported in PubChem BioAssay.

target: Streptavidin (Streptomyces avidinii) (UniProt P22629); experiment: compounds binding control protein streptavidin – biophysical, small-molecule microarray, 635/667 nm fluorescence, artefact control for SMM compound annotation, primary screen (AID 1147); conditions: higher = more signal;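 also: signal reflects streptavidin binding to arrayed compounds as a control protein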
Sequence (P22629 whole entry, looked up): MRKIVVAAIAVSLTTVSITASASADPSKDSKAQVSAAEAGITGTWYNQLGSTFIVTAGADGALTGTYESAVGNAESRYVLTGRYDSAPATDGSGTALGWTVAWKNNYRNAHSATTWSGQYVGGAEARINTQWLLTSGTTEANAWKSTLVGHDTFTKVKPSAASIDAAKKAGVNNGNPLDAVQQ

| Compound | composite z-score |
| --- | --- |
| COCCOC(=O)N1C(=O)[C@@]2(c3ccccc31)[C@H](c1ccc(O)cc1)N1[C@H](c3ccccc3)[C@H](c3ccccc3)OC(=O)[C@H]1[C@@H]2C(=O)Nc1nc2ccccc2s1 | 0.795 |
| C=CCOC(=O)[C@H]1[C@@H]2C(=O)O[C@@H](c3ccccc3)[C@@H](c3ccccc3)N2[C@@H](c2ccc(OCCOC(=O)[C@H]3C[C@H]4C(=O)N[C@@H](CCCCN(C)C)C(=O)N4[C@H]3c3ccc(O)cc3)cc2)[C@]12C(=O)Nc1ccc(I)cc12 | 1.23 |
| NC(=O)[C@@H]1[C@H]2C(=O)O[C@H](c3ccccc3)[C@H](c3ccccc3)N2[C@H](c2ccc(O)cc2)[C@@]12C(=O)Nc1ccccc12 | -0.99 |
| CC(C)C[C@@H]1NC(=O)[C@H](C(C)C)NC(=O)[C@@]23C(=O)N[C@@H](Cc4ccccc4)C2[C@H](C)[C@@]2(C)O[C@H]2C3/C=C/CC/C=C/CNC1=O (stereo partly specified) | 0.186 |
| COC(=O)C(CC#Cc1ccc2c(c1)[C@]1(C(=O)N2)[C@H](c2ccc(OCCO)cc2)N2[C@H](c3ccccc3)[C@H](c3ccccc3)OC(=O)[C@H]2[C@@H]1C(=O)Nc1nc2ccccc2s1)C(=O)OC | 1.53 |
| O=C1NC(=O)C2C1C=CC(C(O)c1cc(C(F)(F)F)cc(C(F)(F)F)c1)N2Nc1ccccn1 (stereo unspecified) | 0.0086 |
| Cc1ccc(S[C@]2(C(=O)NCCCN(C)C)CC(=O)N(Cc3cc(C(F)(F)F)cc(C(F)(F)F)c3)[C@@H]2c2ccc(CO)cc2I)cc1 | -0.0724 |
| C=C(C(=O)CC[C@@H](OC(=O)c1cccnc1)c1ccccc1OCCO)C(C)C | -0.405 |
| COc1cc(NN2C(C(O)c3ccco3)C=CC3C(=O)N(c4ccccc4)C(=O)C32)cc(OC)c1OC (stereo unspecified) | 0.0123 |
| COC(=O)[C@@]1(Cc2ccc(OC)cc2)[C@H]2c3cc(C(=O)N(C)C)n(CCc4ccccn4)c3C[C@H]2CN1C(=O)c1ccccc1 | 1.86 |
| O=C(NC1CC1)[C@@H]1c2ccccc2C(=O)N(Cc2ccccc2Cl)[C@H]1c1ccc(CO)cc1 | 0.384 |
| COC(=O)[C@@]1(Cc2ccc(F)cc2)[C@H]2c3cc(C(=O)N(C)C)n(Cc4ccccc4)c3C[C@H]2CN1C(=O)c1ccccc1 | 1.16 |
| O=C1C2C=CC(C(O)CCc3ccccc3)N(Nc3ccccc3F)C2C(=O)N1c1ccccc1 (stereo unspecified) | 0.787 |
| C=C[C@H](CO[Si](CC)(CC)CC)N(Cc1ccc(OC(C)=O)c(OC)c1)S(=O)(=O)c1ccc(Br)cc1 | 1.61 |
| O=C1O[C@@H](c2ccccc2)[C@@H](c2ccccc2)N2[C@@H](c3ccccc3OCCO)[C@]3(C(=O)Nc4ccc(C#CC5=CCCCC5)cc43)[C@@H](C(=O)N3CCCCCCC3)[C@H]12 | 3.51 |
| CCOC(=O)[C@H]1C/C=C/C[C@H](C(=O)OCC)C(=O)O[C@H]2[C@@H](OC)O[C@H](CO)[C@@H](OC(=O)c3c(OC)cccc3OC)[C@@H]2OC1=O | 0.475 |
| CCC(CC)C(O)C1C=CC2C(=O)NC(=O)C2N1Nc1ccc(Cl)cc1Cl (stereo unspecified) | 0.673 |
| CCOC(=O)C[C@H]1[C@H](OC(=O)c2ccc(C(=O)c3ccccc3)cc2)[C@@H](NC(=O)c2ccc3ccccc3c2)c2cc(OCCCO)ccc2N1C(=O)Cc1ccc(OC)cc1 | 0.271 |
| COC(=O)[C@@]1(CCC(=O)OC(C)(C)C)N=C(c2ccc(OCCCO)cc2)O[C@H]1c1ccccc1N=[N+]=[N-] | -0.0572 |
| COC(=O)[C@@]1(Cc2ccc(OC)cc2)[C@H]2c3cc(C(=O)N(C)C)n(Cc4ccccn4)c3C[C@H]2CN1C(=O)c1ccccc1 | 2.57 |
| CCCC[C@@H]1C[C@H]1[C@@H](NC(=O)c1ccccc1)c1ccc(C(=O)OC)cc1 | -0.279 |
| CCCCCCc1nc(-c2ccc(OC)nc2)cc2c1[Si](C(C)C)(C(C)C)O[C@H]2c1ccccc1 | 0.111 |
| COC(=O)C(CC#Cc1ccc2c(c1)[C@]1(C(=O)N2)[C@H](C(=O)Nc2nc3ccccc3s2)[C@H]2C(=O)O[C@H](c3ccccc3)[C@H](c3ccccc3)N2[C@@H]1c1ccccc1OCCO)C(=O)OC | 0.679 |
| CN(C)C(=O)[C@@]1(CCS(=O)(=O)c2ccccc2)COC(c2ccc(OCCCO)cc2)=N1 | 0.0248 |
| COc1ccc(C#Cc2ccc3c(c2)[C@]2(C(=O)N3)[C@H](C(=O)Nc3nc4ccccc4s3)[C@H]3C(=O)O[C@H](c4ccccc4)[C@H](c4ccccc4)N3[C@@H]2c2ccc(O)cc2)cc1 | 2.25 |
| C=C(CC1([C@@H](NP(=O)(c2ccccc2)c2ccccc2)[C@H]2C[C@@H]2CCCC)CC1)c1ccccc1 | 1.39 |
